POLK inh: qHTS for Inhibitors of Polymerase Kappa; purified Pol kappa, fluorescent DNA synthesis assay, 10 min; Potency, µM (top dose mostly 107 µM), usual class: inhibitors; 0.53% of 400,000 active; AID 588579, 2011
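Kinetic fluorescence screen: compound preincubated 15 min RT with 10 nM enzyme; 50 nM substrate (final) initiates; reads at 0/10 min.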
KAT2A inh: qHTS Assay for Inhibitors of GCN5L2; Histone acetyltransferase KAT2A (Homo sapiens), Q92830; GCN5L2 HAT assay, ThioGlo1 CoA-SH fluorescence; Potency, µM (highest dose often 58.9 µM), most hits filed as inhibitors; 0.21% of 390,000 active; AID 504327, 2011
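Preincubate 20nM GCN5L2 with compound 15 min, RT → add 50uM ThioGlo1 + 75uM H3(1-25) + 70uM acetyl-CoA → read fluorescence 0 and 20 min. Primary qHTS; fluorescent artifacts likely.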
Pol beta inh: qHTS Assay for Inhibitors of DNA Polymerase Beta; Pol beta primer extension/strand displacement, fluorescence kinetic; Potency, µM (top dose mostly 114 µM), hits mostly inhibitors; 1.3% of 340,000 active; AID 485314, 2010
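Homogeneous kinetic assay of primer extension and strand displacement by 10 nM Pol beta, preincubated 15 min at room temperature with compound before 50 nM substrate (final) was added. Read at 0 and 10 min; four-parameter Hill fit.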
GLS inh: qHTS for Inhibitors of Glutaminase (GLS); GLS enzymatic activity, qHTS titration; Potency, µM (titrated, usually from 45.5 µM), hits mostly inhibitors; 0.21% of 410,000 active; AID 624170, 2012
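Two-point fluorescence kinetic (t0, 30 min RT) for hKGA; glutamate detected via glutamate oxidase–HRP–Amplex Red. Substrate: 1 mM L-glutamine solution; buffer 45 mM KH2PO4, pH 8.2.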
Pol eta inh: qHTS for Inhibitors of Polymerase Eta. Potency, µM (top dose mostly 114 µM), most hits filed as inhibitors. DNA polymerase eta (Homo sapiens), Q9Y253. 1.2% of 390,000 active. recombinant Pol eta, fluorescent DNA replication assay
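Pol eta (10 nM) was preincubated with compounds for 15 min at room temperature, after which fluorescent replication substrate (50 nM final) was added to start the reaction. Fluorescence was read kinetically at 0 and 10 min.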
Pol iota inh: qHTS for Inhibitors of Polymerase Iota; Pol iota fluorescent replication assay, 10 min; Potency, µM (series often up to 115 µM), actives largely listed as inhibitors; 1% of 390,000 active
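Pol iota at 10 nM preincubated 15 min with compounds at room temperature; reaction started with fluorescent substrate, 50 nM final. Fluorescence read kinetically at 0 and 10 min; buffer-only wells as negative control.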
Each line names hits and unclear results; the compound was inactive in the other large screens. Most compounds without a hit are left out; they make up all but 2.4% or so of the library. Calls come from the whole dose curve; as a rule, active = well fitted inhibition curve with a large enough effect; inconclusive = small, poorly fitted or top-dose-only effect, or another doubt; inactive = no such curve, though single readings can be large or run the other way.

COc1ccccc1C(=O)Nc1cc2c(cc1N1CCCCC1)n(C)c(=O)n2C	none
COc1ccccc1CNC(=O)C1CCN(S(=O)(=O)c2ccc3nc4c(c(C(=O)O)c3c2)CCCC4)CC1	Pol eta inh inconclusive, Pol iota inh 79.4µM
O=C(CCn1c(=S)[nH]c2cc3c(cc2c1=O)OCO3)NCc1cccc(Cl)c1	none
COc1cc(C)c(Cl)cc1S(=O)(=O)n1cnc2ccccc21	Pol beta inh 89µM
Cc1cccc(CNC(=O)CN2C(=O)CCn3nc(-c4cn(C)c5ccccc45)cc32)c1	Pol beta inh 18µM, Pol iota inh inconclusive
Cc1ccc(NC(=O)Cn2cncc2-c2ccc([N+](=O)[O-])cc2)cc1C	Pol beta inh 35µM, Pol eta inh inconclusive, Pol iota inh inconclusive
C#CCn1cc(/C=N/NC(=O)COc2cccc3cccnc23)c2ccccc21	POLK inh inconclusive, Pol beta inh inconclusive, Pol eta inh inconclusive, Pol iota inh 22µM
Cc1cc(-c2ccccc2)nc2cc(C(=O)Nc3cc(C(F)(F)F)ccc3Cl)nn12	Pol beta inh inconclusive, Pol eta inh inconclusive
O=C(Nc1ccc2[nH]c(=S)sc2c1)Nc1ccccc1F	Pol eta inh 79.4µM, Pol iota inh inconclusive
CCOc1ccc(C2NC(=O)NC(c3ccccc3)=C2C(C)=O)cc1OC (stereo not given)	none
O=c1c2ccccc2nc(/C=C/c2ccc([N+](=O)[O-])cc2)n1CCCO	none
C=CC(C1=CC(=O)C(OC)=C(OC)C1=O)c1ccccc1 (stereo not given)	POLK inh inconclusive (no result: Pol beta inh, GLS inh, Pol eta inh, Pol iota inh)
COCCNC(=O)C1CCN(Cc2cc3ccccc3n2Cc2ccc(C)cc2)CC1	none
CCN(CC)c1ccc(C(=C2C=CC(=[N+](CC)Cc3cccc(S(=O)(=O)[O-])c3)C=C2)c2ccc(N(CC)Cc3cccc(S(=O)(=O)O)c3)cc2)cc1	POLK inh 4.2µM, KAT2A inh 10µM (no result: Pol beta inh, GLS inh, Pol eta inh, Pol iota inh)
O=C(COC(=O)c1cc2c(s1)CCCC2)Nc1ccc(Cl)cn1	none
CCCCCCNC(=O)N[C@H](C(=O)NCCC[C@H]1CN2C(=NC[C@H]2C)N1CCC(c1ccccc1)c1ccccc1)C(C)O (stereo not given in full)	KAT2A inh 7.9µM (no result: POLK inh, GLS inh, Pol eta inh, Pol iota inh)
O=C(COC(=O)c1ccc(NS(=O)(=O)c2cccs2)cc1)Nc1nc2c(F)c(F)c(F)cc2s1	POLK inh inconclusive, Pol beta inh 28µM, Pol eta inh 20µM, Pol iota inh 40µM
COc1ccc(N)cc1S(=O)(=O)Nc1ccccc1Cl	none
O=C(Nc1ccc2nn(-c3ccccc3)nc2c1)c1ccc(-c2cccc(Cl)c2)o1	none
COc1cc2nc(N3CCCN(C)CC3)nc(OC3CCN(C)CC3)c2cc1OC	none (no result: KAT2A inh, Pol beta inh, GLS inh, Pol eta inh)
COc1cc(/C=C/c2ccc3c([N+](=O)[O-])cccc3n2)ccc1OCC(=O)O	none
Cc1ccc(C)c2c1CCC(=Cc1ccccc1[N+](=O)[O-])C2=O	none (no result: POLK inh, KAT2A inh, Pol beta inh, Pol iota inh)
CCC(=O)N1c2ccc(S(=O)(=O)N3CCC(C)CC3)cc2CC1C (stereo not given)	none
CC(=O)N1c2ccc(S(=O)(=O)NCC3CCC(C(=O)N4CCC(C)CC4)CC3)cc2CC1C (stereo not given)	Pol iota inh 79.4µM
O=C(C[N+]12CCCc3cccc(c31)CCC2)c1ccc2ccccc2c1	none (no result: KAT2A inh, Pol beta inh, GLS inh, Pol eta inh)
Cc1ccc(NC(=O)CSc2nnc(-c3ccco3)c(-c3ccco3)n2)cc1	POLK inh 40µM, KAT2A inh inconclusive, Pol beta inh 14µM, Pol eta inh 11µM, Pol iota inh 11µM
CCCOC(=O)C1=C(C)CS[C@@H]2[C@H](NC(=O)COc3ccccc3)C(=O)N12	none (no result: KAT2A inh, Pol beta inh, GLS inh, Pol eta inh)
CN(C(=O)c1nc(-c2cccc(F)c2)n2c1CCCCC2)c1ccccc1F	none
O=[N+]([O-])c1ccc(Nc2ccccc2)c2nonc12	none
Oc1cc2c(c(Cl)c1O)CCNCC2c1ccccc1 (stereo not given)	Pol beta inh inconclusive, GLS inh inconclusive, Pol eta inh inconclusive, Pol iota inh 31.6µM
CN(C)c1ccc(Nc2ncnc3sc4c(c23)CCCC4)cc1	none
